Results reported in PubChem BioAssay (EPA / NIEHS).
Records with an inconclusive call do not appear. Activity calls are given as the source filed them. How the source made its calls, unless noted: active means hit-call score of the fitted dose curve at least 0.9, where 1 is the maximum; inactive means score below 0.9.

How the values were obtained:
[1] = target: human RAR-related Orphan Receptor gamma (RORg), RORC (gene 6097) (UniProt P51449); test: ATG_RORg_TRANS: Attagene TRANS-FACTORIAL HepG2 Assay for human RAR-related Orphan Receptor gamma (RORg) (AID 2283011; active means hit-call score of the fitted dose curve at least 0.9, where 1 is the maximum)
Method in brief: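 HepG2 cells transiently transfected with GAL4-UAS reporter units and chimeric RORg-Gal4 construct; after 24 h chemical exposure, reporter mRNA measured by RT-PCR with fluorescent capillary electrophoresis, gain of signal fitted against DMSO.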

[2] = target: Retinoic acid receptor RXR-alpha (Homo sapiens) (UniProt P19793); test: ATG_RXRa_TRANS: Attagene TRANS-FACTORIAL HepG2 Assay for human Retinoid X Receptor alpha (RXRa) (AID 2283012; active means hit-call score of the fitted dose curve at least 0.9, where 1 is the maximum)
Method in brief: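 HepG2 cells transiently transfected with multiplexed GAL4-UAS reporter units and chimeric NR-GAL4 fusions, dosed 24 h. Reporter mRNA measured by RT-PCR, FAM labelling, HpaI digestion and capillary electrophoresis; gain-of-signal fitted relative to DMSO baseline.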

[3] = target: human Retinoid X Receptor beta (RXRb), RXRB (gene 6257) (UniProt P28702); test: ATG_RXRb_TRANS: Attagene TRANS-FACTORIAL HepG2 Assay for human Retinoid X Receptor beta (RXRb) (AID 2283013; active means hit-call score of the fitted dose curve at least 0.9, where 1 is the maximum)
Method in brief: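 HepG2 cells transiently transfected with multiplexed reporter units driven by GAL4-UAS and exogenous chimeric NR-Gal4 proteins; treated 24 h. Reporter mRNA measured by RT-PCR, 6-FAM labelling and capillary electrophoresis; gain-of-signal fitted versus DMSO baseline.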

[4] = read-out: E-selectin (Homo sapiens) (UniProt P16581); test: BSK_3C_Eselectin: BioMAP Diversity Plus: 3C Assay for Eselectin Biomarker Activity (AID 2283015); settings: primary human endothelial cells (HUVEC); actives raise or lower the signal
Method in brief: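 Primary human umbilical vein endothelial cells (3C system), read 24 h after compound addition; E-selectin measured by ELISA. Bidirectional curve fitting against DMSO baseline; cytotoxicity by parallel SRB total-protein staining.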

[5] = read-out: Interleukin-1 alpha (IL1a), IL1A (gene 3552); test: BSK_BE3C_IL1a: BioMAP Diversity Plus: BE3C Assay for Interleukin-1 alpha (IL1a) Biomarker Activity (AID 2283016); settings: primary human bronchial epithelial cells; actives raise or lower the signal
Method in brief: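 Human primary bronchial epithelial cells (BE3C system) were dosed with compound and IL-1a measured by ELISA 24 h later. Activity was fitted bidirectionally against DMSO baseline; cytotoxicity was tracked in parallel cultures by SRB total-protein staining.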

[6] = read-out: Monocyte Chemoattractant Protein-1 (MCP1), CCL2 (gene 6347); test: BSK_3C_MCP1: BioMAP Diversity Plus: 3C Assay for Monocyte Chemoattractant Protein-1 (MCP1) Biomarker Activity (AID 2283017); settings: primary human endothelial cells (HUVEC); actives raise or lower the signal
Method in brief: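 Human umbilical vein endothelial cells (3C system) exposed to chemicals for 24 h; MCP-1 quantified by ELISA against the DMSO baseline with bidirectional fitting, and parallel SRB staining used to assess cytotoxicity.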

[7] = read-out: Monocyte Chemoattractant Protein-1 (MCP1), CCL2 (gene 6347); test: BSK_4H_MCP1: BioMAP Diversity Plus: 4H Assay for Monocyte Chemoattractant Protein-1 (MCP1) Biomarker Activity (AID 2283018); settings: primary human endothelial cells (HUVEC); actives raise or lower the signal
Method in brief: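 Human umbilical vein endothelial cells (4H system) dosed with chemical; MCP-1 measured by ELISA 24 h after dosing. Bidirectional curve fitting against DMSO negative control as baseline; parallel SRB total-protein staining tracks overt cytotoxicity.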

[8] = read-out: Human Leukocyte Antigen - DR isotype (HLADR), HLA-DRA (gene 3122); test: BSK_3C_HLADR: BioMAP Diversity Plus: 3C Assay for Human Leukocyte Antigen - DR isotype (HLADR) Biomarker Activity (AID 2283019); settings: primary human endothelial cells (HUVEC); actives raise or lower the signal
Method in brief: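 HUVEC monoculture, HLA-DR measured by ELISA 24 h after chemical dosing. Fitted bidirectionally against DMSO baseline; parallel SRB staining assessed cytotoxicity, with 3C proliferation read by SRB at 48 h.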

[9] = read-out: Interleukin-8 (IL8), CXCL8 (gene 3576); test: BSK_3C_IL8: BioMAP Diversity Plus: 3C Assay for Interleukin-8 (IL8) Biomarker Activity (AID 2283020); settings: primary human endothelial cells (HUVEC); actives raise or lower the signal
Method in brief: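 Primary human umbilical vein endothelial cells (3C system) were exposed to test chemical for 24 h, then IL-8 was quantified by ELISA. Responses were fitted bidirectionally against DMSO vehicle as baseline.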

[10] = target: human Thyroid Receptor alpha (THRa1), THRA (gene 7067) (UniProt P10827); test: ATG_THRa1_TRANS: Attagene TRANS-FACTORIAL HepG2 Assay for human Thyroid Receptor alpha (THRa1) (AID 2283014; active means hit-call score of the fitted dose curve at least 0.9, where 1 is the maximum)
Method in brief: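 HepG2 cells transiently transfected with chimeric NR-Gal4 and GAL4-UAS reporter units, dosed 24 h. Reporter mRNA quantified by RT-PCR, fluorescent labeling, HpaI digestion and capillary electrophoresis; gain-of-signal fit versus DMSO.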

Measured: AC50

Chain of E-selectin (Homo sapiens) (P16581 whole entry, looked up): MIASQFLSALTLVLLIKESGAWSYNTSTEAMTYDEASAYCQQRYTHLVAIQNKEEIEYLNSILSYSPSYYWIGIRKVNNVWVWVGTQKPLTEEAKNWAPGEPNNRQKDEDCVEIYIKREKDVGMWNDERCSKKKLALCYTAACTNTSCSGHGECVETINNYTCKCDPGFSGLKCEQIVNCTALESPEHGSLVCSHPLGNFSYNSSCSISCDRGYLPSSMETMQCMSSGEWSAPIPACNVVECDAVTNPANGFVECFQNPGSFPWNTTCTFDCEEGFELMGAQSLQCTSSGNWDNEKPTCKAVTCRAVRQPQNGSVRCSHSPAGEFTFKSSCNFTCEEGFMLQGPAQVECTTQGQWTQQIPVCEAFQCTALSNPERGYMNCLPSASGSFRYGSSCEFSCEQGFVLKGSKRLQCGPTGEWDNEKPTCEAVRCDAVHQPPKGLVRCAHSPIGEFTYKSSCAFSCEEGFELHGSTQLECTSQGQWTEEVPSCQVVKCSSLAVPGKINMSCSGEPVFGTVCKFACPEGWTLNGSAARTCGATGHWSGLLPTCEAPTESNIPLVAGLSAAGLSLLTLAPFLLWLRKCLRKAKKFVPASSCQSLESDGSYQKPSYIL
Chain of Retinoic acid receptor RXR-alpha (Homo sapiens) (P19793 whole entry, looked up, the tested form may be a part): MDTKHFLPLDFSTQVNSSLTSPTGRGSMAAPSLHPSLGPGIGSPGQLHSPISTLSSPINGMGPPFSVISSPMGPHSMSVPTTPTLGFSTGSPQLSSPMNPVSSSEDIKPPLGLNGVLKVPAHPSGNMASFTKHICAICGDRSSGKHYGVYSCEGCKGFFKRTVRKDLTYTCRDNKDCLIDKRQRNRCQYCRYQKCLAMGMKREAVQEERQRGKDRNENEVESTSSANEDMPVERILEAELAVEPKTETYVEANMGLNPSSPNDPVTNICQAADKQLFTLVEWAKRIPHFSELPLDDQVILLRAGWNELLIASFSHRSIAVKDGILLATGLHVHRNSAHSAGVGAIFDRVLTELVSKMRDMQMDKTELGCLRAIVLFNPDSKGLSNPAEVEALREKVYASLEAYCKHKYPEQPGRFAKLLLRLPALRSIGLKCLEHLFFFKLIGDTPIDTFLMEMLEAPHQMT
Chain of human Retinoid X Receptor beta (RXRb), RXRB (gene 6257) (P28702 whole entry, looked up, the tested form may be a part): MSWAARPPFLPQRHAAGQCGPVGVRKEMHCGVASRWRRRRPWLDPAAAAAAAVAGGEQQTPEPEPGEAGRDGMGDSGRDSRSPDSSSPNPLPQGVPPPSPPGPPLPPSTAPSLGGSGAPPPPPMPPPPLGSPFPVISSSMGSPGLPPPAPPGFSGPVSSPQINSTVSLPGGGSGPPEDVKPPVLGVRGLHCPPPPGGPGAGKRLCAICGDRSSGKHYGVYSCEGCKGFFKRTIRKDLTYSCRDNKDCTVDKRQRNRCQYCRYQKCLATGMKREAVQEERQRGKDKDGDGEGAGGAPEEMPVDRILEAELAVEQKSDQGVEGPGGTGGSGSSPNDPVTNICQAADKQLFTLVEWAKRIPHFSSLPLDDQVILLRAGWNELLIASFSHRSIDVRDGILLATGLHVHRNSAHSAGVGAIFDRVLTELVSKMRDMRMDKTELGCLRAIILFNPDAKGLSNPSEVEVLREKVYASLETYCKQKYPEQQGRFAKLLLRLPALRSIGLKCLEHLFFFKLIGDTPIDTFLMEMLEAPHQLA
Chain of human RAR-related Orphan Receptor gamma (RORg), RORC (gene 6097) (P51449 whole entry, looked up, the tested form may be a part): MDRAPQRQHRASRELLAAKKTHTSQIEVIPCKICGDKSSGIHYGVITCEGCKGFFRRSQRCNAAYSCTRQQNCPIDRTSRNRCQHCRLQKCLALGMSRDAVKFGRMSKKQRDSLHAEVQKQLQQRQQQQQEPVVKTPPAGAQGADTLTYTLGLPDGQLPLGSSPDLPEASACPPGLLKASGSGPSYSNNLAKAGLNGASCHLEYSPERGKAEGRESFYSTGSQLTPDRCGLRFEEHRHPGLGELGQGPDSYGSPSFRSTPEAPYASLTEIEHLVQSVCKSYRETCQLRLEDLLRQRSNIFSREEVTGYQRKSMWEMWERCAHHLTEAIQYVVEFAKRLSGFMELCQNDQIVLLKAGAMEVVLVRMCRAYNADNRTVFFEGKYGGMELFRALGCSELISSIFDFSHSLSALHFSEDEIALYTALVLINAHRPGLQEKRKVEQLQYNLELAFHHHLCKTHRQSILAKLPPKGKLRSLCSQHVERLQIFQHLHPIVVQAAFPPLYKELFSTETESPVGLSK
Chain of human Thyroid Receptor alpha (THRa1), THRA (gene 7067) (P10827 whole entry, looked up, the tested form may be a part): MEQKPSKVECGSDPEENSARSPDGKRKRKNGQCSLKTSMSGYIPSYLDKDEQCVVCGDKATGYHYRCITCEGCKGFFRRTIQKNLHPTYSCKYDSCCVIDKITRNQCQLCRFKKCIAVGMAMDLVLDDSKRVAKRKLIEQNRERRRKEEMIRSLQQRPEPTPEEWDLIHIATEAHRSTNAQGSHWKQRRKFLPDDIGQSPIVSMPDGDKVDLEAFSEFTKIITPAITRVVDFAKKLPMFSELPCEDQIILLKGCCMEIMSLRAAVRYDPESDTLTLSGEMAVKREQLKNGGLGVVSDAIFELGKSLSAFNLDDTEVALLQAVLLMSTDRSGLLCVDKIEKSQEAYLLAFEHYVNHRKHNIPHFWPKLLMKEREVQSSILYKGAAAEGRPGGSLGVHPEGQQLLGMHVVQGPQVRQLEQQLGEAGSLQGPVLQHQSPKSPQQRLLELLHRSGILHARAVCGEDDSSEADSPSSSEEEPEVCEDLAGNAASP

CSC(=O)c1c(C(F)F)nc(C(F)(F)F)c(C(=O)SC)c1CC(C)C
inactive: [1] | [2] | [4] | [5]
active: [3] 15.1 µM | [6] 31.2 µM | [7] 20 µM | [8] 31.1 µM | [9] 32.4 µM

CCOP(=O)(OCC)Oc1nc(Cl)c(Cl)cc1Cl
active: [8] 24.6 µM | [9] 20 µM
not listed: [5] | [10]
inactive: all other assays above

COC(=O)N(C(=O)N1CO[C@@]2(C(=O)OC)Cc3cc(Cl)ccc3C2=N1)c1ccc(OC(F)(F)F)cc1
active: [7] 6.07 µM
not listed: [5]
inactive: all other assays above

OC(c1ccc(Cl)cc1)(c1ccc(Cl)cc1)C(Cl)(Cl)Cl
active: [4] 13.8 µM | [6] 29.3 µM | [7] 13.8 µM | [8] 12 µM | [9] 15.3 µM
inactive: [2] | [3]

CCCCOCN(C(=O)CCl)c1c(CC)cccc1CC
active: [4] 19.3 µM | [6] 30.2 µM | [7] 25.6 µM | [8] 31 µM | [9] 34.5 µM
inactive: [2] | [3] | [10]

CC1(C)C(C(=O)OC(C#N)c2cccc(Oc3ccccc3)c2)C1(C)C (stereo not drawn)
not listed: [1] | [2] | [6]
inactive: all other assays above

CCN(CC)c1nc(C)cc(OP(=S)(OC)OC)n1
active: [3] 33.7 µM
not listed: [2] | [5]
inactive: all other assays above

CCOC(=O)C(C)OC(=O)c1cc(Oc2ccc(C(F)(F)F)cc2Cl)ccc1[N+](=O)[O-] (stereo not drawn)
active: [6] 10.6 µM | [7] 6.5 µM | [8] 3.97 µM
inactive: [3] | [10] | [4] | [9]

Clc1nc(Cl)nc(Nc2ccccc2Cl)n1
not listed: [1] | [3] | [5]
inactive: all other assays above

CCNP(=S)(OC)O/C(C)=C/C(=O)OC(C)C (stereo not drawn)
not listed: [2] | [10]
inactive: all other assays above

COP(=O)(OC)O/C(C)=C/C(=O)N(C)C
not listed: [2] | [3] | [5]
inactive: all other assays above

CC(C)NC(=O)N1CC(=O)N(c2cc(Cl)cc(Cl)c2)C1=O
inactive: [2] | [5] | [6] | [7] | [8] | [9]

CN=C=S
active: [4] 11.7 µM | [8] 8.86 µM
inactive: [1] | [10] | [6] | [7] | [9]

CCCCC(C#N)(Cn1cncn1)c1ccc(Cl)cc1 (stereo not drawn)
not listed: [2] | [10]
inactive: all other assays above

CN/C(=N\[N+](=O)[O-])NCc1cnc(Cl)s1
inactive: [10] | [4] | [6] | [7] | [8] | [9]

COCC(C)N(C(=O)CCl)c1c(C)csc1C (stereo not drawn)
not listed: [2] | [3]
inactive: all other assays above

COCC(=O)N(c1c(C)cccc1C)C(C)C(=O)OC (stereo not drawn)
inactive: [2] | [4] | [6] | [7] | [8] | [9]

N#Cc1c(Cl)cccc1Cl
active: [8] 3.97 µM
not listed: [1]
inactive: all other assays above

N#CN=C1SCCN1Cc1ccc(Cl)nc1
not listed: [1] | [5] | [10]
inactive: all other assays above

Cn1c(-c2ccccc2)cc(-c2ccccc2)[n+]1C
inactive: [3] | [7] | [9]
active: [4] 1.56 µM | [6] 5.41 µM | [8] 2.89 µM
